Source: PubChem (The Scripps Research Institute Molecular Screening Center)
Hits are enriched below; roughly 4.6% of the tested compounds scored in any of these assays.
DAX1 inh-1: inhibits human nuclear receptor DAX1 | hit rate 0.99% among 340,000 | HEK293 Gal4-DAX1 luciferase reporter, luminescence | inhibition, % at 6.75 µM | AID 504766;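 active = inhibition above the mean over all tested compounds plus 3 SD, cut at about 4.2% in these data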;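 note: 0% = DAX1-transfected cells with DMSO and 100% = empty-vector control cells with DMSO; inhibition shows as a rise in luminescence from relieved DAX1 repression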
DAX1 inh-2: blocks DAX1 repression of SF-1 activated StAR promoter. AID 652010. hit rate 1.1% among 370,000. inhibition, % at 6.8 µM. HEK293T StAR-luciferase reporter, SF-1/DAX-1 repression relief;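 active = inhibition above the mean over all tested compounds plus 3 SD, cut at about 3.6% in these data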;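 note: 0% = DAX-1 cells with DMSO and 100% = cells lacking DAX-1 with DMSO; higher inhibition means more luminescence from relief of DAX-1 repression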
hcDAF12 agonist: activators of H. contortus DAF-12 nuclear receptor; HEK293 hcDAF-12 lit1-tk-luc reporter, luminescence; 0% DMSO, 100% Δ7-dafachronic acid; activation, % at 6.8 µM; hit rate 1.4% among 370,000; AID 652067;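 active = activation above the mean of all tested compounds plus 3 SD, cut at about 5.5% in these data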;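 note: 100% = response to 3 µM Δ7-dafachronic acid high control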
Wee1 stabilizer: human Wee1 degradation inhibition, primary screen; hit rate 1.2% among 220,000; HeLa Luc-Wee1K328M stability, luciferase luminescence; 100% = proteasome inhibitor MG132 effect; P30291; reporter increase, % at 5 µM;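 active = activation above the mean of all tested compounds plus 3 SD, set per screening run, cut at about 8.8% in these data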;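 note: cells exposed to compound for 20 h before luminescence read; 0% = DMSO alone and 100% = MG132 at 30 µM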
Target sequence (P30291 whole entry K328M): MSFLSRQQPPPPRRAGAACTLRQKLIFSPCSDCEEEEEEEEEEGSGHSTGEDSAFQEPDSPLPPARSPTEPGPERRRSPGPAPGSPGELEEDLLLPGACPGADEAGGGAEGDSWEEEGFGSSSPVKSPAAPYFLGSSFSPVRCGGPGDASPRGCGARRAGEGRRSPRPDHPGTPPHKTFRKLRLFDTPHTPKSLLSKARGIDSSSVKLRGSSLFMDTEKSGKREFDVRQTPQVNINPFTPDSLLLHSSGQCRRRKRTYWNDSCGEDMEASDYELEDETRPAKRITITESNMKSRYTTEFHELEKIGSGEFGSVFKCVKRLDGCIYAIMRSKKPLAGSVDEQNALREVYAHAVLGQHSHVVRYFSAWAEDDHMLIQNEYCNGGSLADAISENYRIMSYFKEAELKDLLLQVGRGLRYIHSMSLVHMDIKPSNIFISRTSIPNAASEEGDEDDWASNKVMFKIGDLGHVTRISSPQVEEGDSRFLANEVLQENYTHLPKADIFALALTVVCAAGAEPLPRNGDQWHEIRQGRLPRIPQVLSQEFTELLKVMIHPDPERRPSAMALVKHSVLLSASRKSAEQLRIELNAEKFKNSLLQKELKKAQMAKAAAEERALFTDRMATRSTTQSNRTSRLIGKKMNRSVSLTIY
hgDAF12 agonist: activates the H. glycines DAF-12 receptor ligand-binding domain. activation, % at 6.8 µM. HEK293 GAL4-hgDAF12 UAS-luciferase reporter, agonist luminescence; normalized to butyrate control. hit rate 1.8% among 370,000. AID 687014;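 active = activation above a cutoff set at the mean of all screened compounds plus 3 SD, cut at about 10% in these data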;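 note: 0% = DMSO wells and 100% = sodium butyrate wells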
ssDAF-12 act: activates DAF-12 receptor from parasite S. stercoralis. HEK293 ssDAF-12/GRIP1 lit1-tk-luc reporter, luminescence; % of 3 µM dafachronic acid response. activation, % at 6.8 µM. hit rate 1% among 370,000. AID 652126;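 active = activation above the mean over all tested compounds plus 3 SD, cut at about 0.9% in these data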;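 note: 0% = DMSO-only wells and 100% = 3 µM delta7-dafachronic acid wells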
Starred values were filed as active, the others as inactive; . = not tested or not shown.

SMILES | DAX1 inh-1 | DAX1 inh-2 | hcDAF12 agonist | Wee1 stabilizer | hgDAF12 agonist | ssDAF-12 act
CCOC(=O)c1sc(NC(=O)c2ccccc2OCC)nc1C | 0 | 0 | -2 | 4 | -1 | -1
CC(C)=CC(=O)OCc1cc([N+](=O)[O-])cc2c1OCOC2 | 1 | 3.8* | 1 | 4 | 11* | 1.0*
CC(=O)Nc1ccc2c(c1)nc1n2CCSC1 | 0 | 0 | -2 | -1 | 0 | -2
CNC(=S)N(C)/N=C1/C(=O)N(Cc2c(Cl)cccc2Cl)c2ccccc21 | 0 | 0 | -2 | . | 1 | -1
COc1ccc(-c2cc3ncc(C(C)=O)c(C)n3n2)cc1 | 4.4* | 1 | 5 | -2 | 8 | 0
CCN1CCN(c2ccc(S(=O)(=O)N3CCOCC3)cc2NC(=O)c2cccc([N+](=O)[O-])c2)CC1 | 1 | 0 | 1 | . | 3 | 1.1*
COc1ccccc1/C=C/C=N/n1c(-c2ccccn2)n[nH]c1=S | 1 | 1 | 5.6* | 4 | 5 | -1
Cc1ccc(/C=N/n2c(C)nnc2C)o1 | 4.3* | 0 | 4 | -2 | 1 | 0
CCOC(=O)N1CCC(NC(=O)c2ccc(Cl)cc2)CC1 | 1 | 0 | 2 | -2 | 0 | -1
COc1ccc(C[N+]2=C(N)NC3=C(C)Cn4c(=O)n(-c5ccccc5)c(=O)n4C3C2)c(OC)c1 (centres undefined) | . | -2 | -1 | . | 1 | -1
Oc1ccc(/C=C/c2ccc3cccc(O)c3n2)cc1Br | 1 | 1 | 2 | . | 10* | -1
CCOC(=O)[C@]12CCC=C1N(Cc1ccc(Cl)cc1Cl)C(=O)[C@H](CC(=O)NCC1CCCCC1)C2 | . | -1 | -1 | . | 3 | -1
O=C(CCc1ccccc1)NC(=S)Nc1cccc(C(=O)O)c1 | 0 | 4.0* | 2 | . | 9 | 0
Cc1ccccc1C(=O)N/N=C/c1ccccn1 | 1 | 2 | 4 | 1 | 13* | -1
CSc1ccccc1C(=O)NCCOc1ccccc1C | -2 | -1 | -2 | -1 | -1 | -2
O=C(O)c1ccc(Cl)c(S(=O)(=O)N2CCCC2)c1 | -1 | 1 | -1 | 6 | -1 | -2
c1ccc2cc3[nH]c(CNc4nc(N5CCOCC5)nc5c4ncn5-c4ccsc4)nc3cc2c1 | . | . | -5 | . | -5 | -2
Cc1ccc(Nc2cc(C(=O)NCCCN3CCOCC3)c3ccccc3n2)cc1C | 0 | 2 | 1 | . | 4 | -1
Cc1c(C(=O)OCC(C)(C)CN(C)C)oc2ccccc12 | 2 | 4.0* | 0 | 0 | 7 | -1
COc1ccc(-c2c(C)c3ccc(O)cc3oc2=O)cc1 | 0 | 2 | -1 | . | 5 | -1
CC(=O)c1sc(NC(=O)c2ccco2)nc1-c1ccccc1 | 1 | . | . | 1 | . | .
CN(C)S(=O)(=O)c1ccc(S(=O)(=O)N2CCN(CCC#N)CC2)cc1 | 6.2* | 0 | -1 | -1 | -1 | -1
COC(=O)[C@@]12C[C@@H](CC(=O)N3CCCC3)C(=O)N(CCc3ccc(OC)c(OC)c3)C1=CCC(C)(C)C2 | . | -1 | -1 | . | -1 | 0
Cc1ccnc(NC(=O)Nc2ccc3c(c2)N(C)C(=O)CS3)c1 | -1 | 2 | 0 | 6 | 10* | -1
Cn1c(COc2ccccc2)nnc1SCC(=O)Nc1ccc(N2CCOCC2)cc1 | 0 | 0 | -3 | . | -1 | -1
SMILES | DAX1 inh-1 | DAX1 inh-2 | hcDAF12 agonist | Wee1 stabilizer | hgDAF12 agonist | ssDAF-12 act
O=C1NC(Cc2ccccc2)c2nc3cc(F)ccc3c(=O)n2-c2ccccc21 (centres undefined) | . | 0 | 2 | . | 0 | -1
COc1cc(OC)cc(-c2cc3cc4c(cc3cn2)OCO4)c1 | -1 | . | . | . | . | .
Cc1cccc(C2Nc3ccccc3C(=O)N2c2ccccc2)n1 (centres undefined) | 1 | 0 | 1 | 2 | 2 | -1
COc1ccc(S(=O)(=O)N2CCCCC2c2cc(C(=O)Nc3ccc(OC)cc3C)no2)cc1 (centres undefined) | . | -1 | -2 | . | -5 | -2
CCOC(=O)N1CCC(Nc2c(-c3ccccc3)c(=O)c2=O)CC1 | 1 | 0 | -1 | -1 | 0 | -1
Cc1ccc(CN2CCCCC(NC(=O)C(C)(C)C)C2=O)cc1 (centres undefined) | . | -3 | -3 | . | -1 | -2
COc1cccc(OC)c1C(=O)NC(=S)NNC(=O)[C@H]1C[C@@H]1c1ccccc1 | 0 | 0 | -1 | 0 | 3 | 1.7*
O=C(C1CCCCC1)N1CCc2ccccc21 | 2 | 0 | 2 | 0 | 2 | -1
O=C1CC(N2CCN(c3ccccn3)CC2)C(=O)N1c1ccc(F)cc1 (centres undefined) | . | 0 | 0 | -5 | 1 | 1.7*
CC1(C)Cc2ccccc2-c2n[nH]c(=S)n21 | 2 | 1 | -3 | 9.5* | 0 | -1
O=C(CCC1CCN(Cc2nccs2)CC1)Nc1ccccc1 | 2 | 0 | -1 | . | 3 | 0
CSc1nnc2c(=O)[nH]c(=O)n(C)c2n1 | 1 | 0 | 0 | . | 4 | -1
Cc1ccc(C)c(NC(=O)CN(C)C(=O)c2cccc(S(=O)(=O)N(C)C)c2)c1 | 0 | 1 | 0 | 10* | -1 | -1
CCOC(=O)[C@@]12CCCC3=C1N(CCC3)C(=O)[C@H]2CC(=O)NCC1CCCCC1 | . | -1 | -2 | . | -1 | -1
COc1cc(NC(=O)C2CC(c3ccccc3O)=NO2)cc(OC)c1OC (centres undefined) | -1 | 0 | 0 | . | 1 | -2
Cc1cc(C2=NNC(=Nc3ccccc3)SC2)c(C)n1C | 5.4* | 1 | 2 | 2 | 8 | 1
COc1cccc(NC(=O)CN(C)CC(=O)NC(C)c2ccccc2)c1 (centres undefined) | 3 | 0 | 0 | 8.9* | -2 | -1
CCOC(=O)Cc1csc(NC(=O)c2ccc(C)o2)n1 | 1 | 0 | -1 | 2 | 2 | -2
Cc1noc(/C=C/c2cccs2)c1S(=O)(=O)N1CCC(C(=O)NCCCN2CCCC(C)C2)CC1 (centres undefined) | 1 | 1 | -1 | 9.2* | -3 | -1
CCc1ccc(C(O)c2ncc(-c3ccccc3F)[nH]2)cc1 (centres undefined) | . | 4.1* | 1 | . | 4 | 0
COC(=O)c1ccccc1NC(=O)CSc1nccc(C)n1 | -1 | 0 | -1 | 10* | -2 | -2
O=C(Nc1ccc(Oc2ccccc2)cc1)C1CCCN1S(=O)(=O)c1cccc2cccnc12 (centres undefined) | . | -3 | -6 | . | -1 | -2
CCOC(=O)CON1C(=O)C(C)(C)N(OCC(=O)OCC)C(=O)C1(C)C | 0 | 1 | 0 | -1 | -1 | 1.0*
O=C(Nc1cc(C(F)(F)F)ccc1F)C1Cc2c(-c3ccccc3Oc3ccccc3)ccnc2O1 (centres undefined) | . | 0 | -2 | . | -2 | -1
COC(=O)[C@]12C=CCN1[C@H](c1ccc(OC)c(OC)c1)c1c(c3ccccc3n1S(=O)(=O)c1ccc(C)cc1)C2 | . | 1 | 1 | . | 2 | 3.8*
O=C(Nc1ccc2c(c1)OCCO2)c1oc2ccccc2c1NC(=O)C1CC1 | -1 | 1 | -1 | -2 | -2 | -2
COc1ccc(C2c3[nH]c4ccccc4c3C[C@H]3C(=O)N(c4ccccc4C(=O)N4CCC[C@H]4C(=O)O)C(=O)N23)cc1 (some centres undefined) | 5.2* | 1 | 5 | . | 1 | 0
